Data published in PubChem BioAssay AID1159580 (chemical genetic matrix, 2015).
Values joined by “and” are separate entries in the source; they are usually repeats but may differ in a detail not shown here. Identical values can stand only once. Among all 5,500 compounds or so, about 2,000 (36%) were called active. Another 18% or so got no clear call; they are omitted. Rule as the data show it: active = normalized growth mostly below about 0.91 (no sharp cut-off); inconclusive = no clear call, values can overlap the other calls; inactive = mostly above about 0.92. Some of the results follow. Where a SMILES comes first, the peptide text is derived from it. Side-chain parts run from the residue outwards. [ ]: non-standard residue; d: D form. The star is where a group is joined. X1 = CCC(C)C(N)C1=NC(C(=O)*)CS1; Orn = NCCC[CH](N)C(=O)O

Experiment: chemical genetic growth profiling, strain panel (AID 1159580);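 also: tested at 20 µM; growth read once vehicle control cultures reached saturation at 30 °C; 1 = growth at the plate median or of vehicle wells; lower values mean less growth of the strain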
Conditions: S. cerevisiae deletion strains, growth OD

Measured: normalized growth

CCC(C)C(N)C1=NC(C(=O)NC(CC(C)C)C(=O)NC(CCC(=O)O)C(=O)NC(C(=O)NCCCCC2NC(=O)C(CC(N)=O)NC(=O)C(CC(=O)O)NC(=O)C(Cc3cnc[nH]3)NC(=O)C(Cc3ccccc3)NC(=O)C(C(C)CC)NC(=O)C(CCCN)NC2=O)C(C)CC)CS1 (stereo not drawn) (cyclo(DNK([Ile-Glu-Leu-X1])[Orn]IFH); configuration not given here)
inactive: locus YAL013W, strain DEP1, active compounds read low 1.01 | locus YAL021C, strain ccr4, active compounds read low 0.992 | locus YAL026C, strain drs2, active compounds read low 0.929 | locus YAL030W, strain snc1, active compounds read low 0.997 | locus YBL061C, strain skt5, active compounds read low 1 | locus YBR009C, strain hhf1, active compounds read low 0.952 | locus YBR021W, strain FUR4, active compounds read low 1.01 | locus YBR023C, strain chs3, active compounds read low 1.02 | locus YBR171W, strain sec66, active compounds read low 1 | locus YBR229C, strain ROT2, active compounds read low 0.991 | locus YBR231C, strain swc5, active compounds read low 0.999 | locus YBR279W, strain paf1, active compounds read low 1.01 | locus YCL011C, strain gbp2, active compounds read low 0.968 | locus YCL016C, strain dcc1, active compounds read low 0.981 | locus YCL029C, strain bik1, active compounds read low 1.01 | locus YCL061C, strain MRC1, active compounds read low 0.993 | locus YCL069W, strain vba3, active compounds read low 1 | locus YCR088W, strain abp1, active compounds read low 1.01 | locus YDL005C, strain med2, active compounds read low 0.999 | locus YDL035C, strain GPR1, active compounds read low 0.998 | locus YDL040C, strain nat1, active compounds read low 1.01 | locus YDL074C, strain BRE1, active compounds read low 1.04 | locus YDL101C, strain DUN1, active compounds read low 1 | locus YDL185W, strain tfp1, active compounds read low 1.04 | locus YDL192W, strain arf1, active compounds read low 1 | locus YDR001C, strain nth1, active compounds read low 0.987 | locus YDR069C, strain doa4, active compounds read low 1.02 | locus YDR101C, strain arx1, active compounds read low 1.02 | locus YDR137W, strain rgp1, active compounds read low 0.992 | locus YDR150W, strain NUM1, active compounds read low 1 | locus YDR159W, strain sac3, active compounds read low 0.996 | locus YDR162C, strain NBP2, active compounds read low 0.976 | locus YDR195W, strain ref2 0.976 | locus YDR297W, strain sur2, active compounds read low 1.01 | locus YDR318W, strain mcm21, active compounds read low 0.989 | locus YDR334W, strain swr1, active compounds read low 1.01 | locus YDR335W, strain msn5, active compounds read low 1.01 | locus YDR388W, active compounds read low 1.01 | locus YDR392W, strain spt3, active compounds read low 0.94 | locus YDR502C, strain sam2, active compounds read low 1.01 | locus YEL003W, strain gim4, active compounds read low 1.01 | locus YEL037C, strain rad23, active compounds read low 1.01 | locus YEL061C, strain CIN8 (second series), active compounds read low 1.01 | locus YEL061C, strain CIN8, active compounds read low 0.998 | locus YER015W, strain faa2, active compounds read low 1.01 | locus YER016W, strain bim1, active compounds read low 1 | locus YER110C, active compounds read low 1 | locus YER111C, strain swi4, active compounds read low 1.01 | locus YER155C, strain BEM2 (second series), active compounds read low 1.01 | locus YER155C, strain BEM2, active compounds read low 0.992 | locus YER167W, strain BCK2, active compounds read low 1.01 | locus YFR010W, strain ubp6, active compounds read low 1.03 | locus YGL078C, strain dbp3, active compounds read low 1.01 | locus YGL086W, strain mad1, active compounds read low 1.05 | locus YGL167C, strain pmr1, active compounds read low 1.02 | locus YGL173C, strain kem1, active compounds read low 1 | locus YGL227W, strain vid30, active compounds read low 1 | locus YGL240W, strain doc1, active compounds read low 1.03 | locus YGL248W, strain PDE1, active compounds read low 1 | locus YGL253W, strain hxk2, active compounds read low 0.993 | locus YGR135W, strain pre9, active compounds read low 1.01 | locus YGR252W, strain gcn5, active compounds read low 0.924 | locus YHR013C, strain ard1, active compounds read low 0.991 | locus YHR027C, strain rpn1, active compounds read low 1.01 | locus YHR030C, strain SLT2, active compounds read low 1 and 1.02 | locus YHR079C, strain IRE1 (second series), active compounds read low 1 | locus YHR079C, strain IRE1, active compounds read low 1.05 | locus YHR094C, strain hxt1, active compounds read low 0.993 | locus YHR129C, strain ARP1, active compounds read low 0.994 | locus YHR142W, strain chs7, active compounds read low 1.04 | locus YHR200W, strain rpn10, active compounds read low 0.984 | locus YIL066C, strain RNR3, active compounds read low 1 | locus YIL073C, strain SPO22, active compounds read low 1.19 | locus YIL125W, strain kgd1, active compounds read low 1.01 | locus YIR030C, strain dcg1, active compounds read low 0.993 | locus YJL092W, strain hpr5, active compounds read low 1 | locus YJL095W, strain BCK1 (second series), active compounds read low 1.01 | locus YJL095W, strain BCK1, active compounds read low 0.999 and 1.04 | locus YJL115W, strain asf1, active compounds read low 0.989 | locus YJL129C, strain trk1, active compounds read low 1.02 | locus YJL134W, strain LCB3, active compounds read low 1 | locus YJL154C, strain vps35, active compounds read low 1 | locus YJL164C, strain tpk1, active compounds read low 0.972 | locus YJL166W, strain qcr8, active compounds read low 1.01 | locus YJL168C, strain set2, active compounds read low 1.01 | locus YJL187C, strain SWE1 (second series), active compounds read low 0.997 | locus YJL187C, strain SWE1, active compounds read low 1 | locus YJR043C, strain POL32, active compounds read low 0.996 | locus YJR066W, strain TOR1, active compounds read low 0.969
